# Legend:
# Conditions in all cases: concentration: 1 μM, replicates: in singlicate; n = 1
# [1] = test system: SRMS
# [2] = test system: SRPK1
# [3] = test system: SRPK2
# [4] = test system: SRPK3
# [5] = test system: STK16
# [6] = test system: STK33
# [7] = test system: STK35
# [8] = test system: STK36
# [9] = test system: STK39
# [10] = test system: SYK
# [11] = test system: SgK110
# [12] = test system: T1, TAK1
# T1 construct: gene MAP3K7
# [13] = test system: TAOK1
# [14] = test system: TAOK2
# [15] = test system: TAOK3
# [16] = test system: TBK1
# [17] = test system: TEC
# [18] = test system: TESK1
# [19] = test system: TGFBR1
# [20] = test system: TGFBR2
# 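Also: KINOMEscan kinase panel screen.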
SMILES,%Inh [1],%Inh [2],%Inh [3],%Inh [4],%Inh [5],%Inh [6],%Inh [7],%Inh [8],%Inh [9],%Inh [10],%Inh [11],%Inh [12],%Inh [13],%Inh [14],%Inh [15],%Inh [16],%Inh [17],%Inh [18],%Inh [19],%Inh [20]
c1ccc(-c2ccc3c(-c4ccnc(Nc5ccc6c(c5)OCCO6)n4)cnn3n2)cc1 [GW818941],0%,48%,0%,21%,95.8%,17%,8%,25%,22%,7%,0%,0%,0%,0%,5%,22%,0%,12%,11%,22%
Fc1ccc(Nc2nccc(-c3c(-c4ccc(Cl)cc4)nn4ncccc34)n2)cc1F [GW829058],22%,0%,0%,6%,23%,1%,0%,8%,22%,7%,9%,38%,10%,16%,27%,31%,8%,16%,0%,0%
Cl.Fc1ccccc1COc1ccc(Nc2ncnc3ccc(-c4nnc(C(F)(F)F)o4)cc23)cc1Cl [GW424170],0%,0%,3%,0%,0%,0%,0%,0%,0%,0%,0%,0%,0%,0%,0%,7%,5%,29%,0%,0%
O=C(NCCCN1CCCC1=O)c1cnc(NCc2cc(Cl)ccc2Cl)nc1NC1CCNCC1,0%,21%,0%,4%,0%,0%,0%,0%,0%,8%,5%,27%,0%,0%,0%,12%,0%,2%,0%,6%
O=c1cc(N2CCOCC2)nc2n(Cc3cccc(Cl)c3)ccn12 [GSK2296823],0%,16%,0%,51%,0%,0%,6%,0%,11%,5%,0%,0%,0%,0%,0%,38%,1%,0%,0%,0%
O=C(Nc1ccccc1)Nc1ccc(Oc2ccc3nccn3n2)cc1,3%,28%,16%,16%,0%,9%,0%,0%,0%,6%,27%,0%,0%,5%,0%,34%,10%,11%,0%,27%
CNc1nccc(-c2c(-c3ccc(F)cc3)ncn2C2CCN(C)CC2)n1 [SB-222903],15%,0%,0%,0%,0%,13%,0%,3%,0%,27%,36%,0%,0%,7%,0%,1%,10%,3%,24%,0%
OCCOCCn1ccc2ncnc(Nc3ccc(Oc4cccc(Cl)c4)c(Cl)c3)c21,0%,0%,0%,0%,0%,0%,0%,0%,0%,26%,0%,0%,0%,0%,0%,7%,0%,0%,7%,0%

# — publication PMC5540273 (PLoS ONE, 2017)
